# Data published in PubChem BioAssay (NCATS).
# Several values for one entry are separate records, joined by “and”; a condition that tells them apart may be missing. Identical values can stand only once. Inconclusive results are not listed. Where a call stands in place of a potency, no number is given. A number with no mark means an inactive call. Activity calls are given as the source filed them. Calls come from the whole dose curve; as a rule, active = well fitted inhibition curve with a large enough effect; inconclusive = small, poorly fitted or top-dose-only effect; inactive = flat fitted curve, though single readings scatter.
# Columns and labels:
# P93_24 = assay: qHTS profiling for inhibitors of Plasmodium falciparum proliferation (AID 504749); note: potency is the fitted concentration of half-maximal effect; details: P. falciparum in erythrocytes, SYBR Green DNA, 72 h; series mostly up to 28.7 µM
# Procedure, shortened: (§1)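 Three-day growth assay of blood-stage parasites in erythrocytes (0.3% parasitemia, 2.5% hematocrit) at 37 C, 5% CO2, quantified by SYBR Green DNA staining after overnight detergent lysis.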
# P94_40 = assay: as above; details: P. falciparum in erythrocytes, SYBR Green DNA, 72 h; series mostly up to 28.7 µM
# Procedure, shortened: as §1
# PAD = assay: as above; details: P. falciparum in erythrocytes, SYBR Green DNA, 72 h; series mostly up to 28.7 µM
# Procedure, shortened: as §1
# PC15 = assay: as above; details: P. falciparum in erythrocytes, SYBR Green DNA, 72 h; series mostly up to 28.7 µM
# Procedure, shortened: as §1
# PC26 = assay: as above; details: P. falciparum in erythrocytes, SYBR Green DNA, 72 h; series mostly up to 28.7 µM
# Procedure, shortened: as §1
# PC49 = assay: as above; details: P. falciparum in erythrocytes, SYBR Green DNA, 72 h; series mostly up to 28.7 µM
# Procedure, shortened: as §1
# SC27B = assay: as above; details: P. falciparum in erythrocytes, SYBR Green DNA, 72 h; series mostly up to 28.7 µM
# Procedure, shortened: as §1
# TAB109 = assay: as above; details: P. falciparum in erythrocytes, SYBR Green DNA, 72 h; series mostly up to 28.7 µM
# Procedure, shortened: as §1
# TAB113 = assay: as above; details: P. falciparum in erythrocytes, SYBR Green DNA, 72 h; series mostly up to 28.7 µM
# Procedure, shortened: as §1
# TAB165 = assay: as above; details: P. falciparum in erythrocytes, SYBR Green DNA, 72 h; series mostly up to 28.7 µM
# Procedure, shortened: as §1
# CRL-7250 = normal cell line; assay: Cytotoxic Profiling of Annotated Libraries Using Quantitative High-Throughput Screening (AID 1296008); details: Five cell lines viability, CellTiter-Glo ATP luminescence, 48-72 h; max response: hits give low values; note: potency is the fitted concentration of half-maximal effect
# Procedure, shortened: (§2)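 Cytotoxicity was measured as CellTiter-Glo ATP luminescence, read after 10 min at room temperature. Compound treatment of the cells lasted 48 or 72 hr at 37 degrees Celsius in a qHTS format.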
# HEK293 = assay: as above; details: Five cell lines viability, CellTiter-Glo ATP luminescence, 48-72 h; max response: hits give low values
# Procedure, shortened: as §2
# HaCat [1] = assay: as above; details: Five cell lines viability, CellTiter-Glo ATP luminescence, 48-72 h; max response: hits give low values
# Procedure, shortened: as §2
# KB-3-1 = assay: as above; details: Five cell lines viability, CellTiter-Glo ATP luminescence, 48-72 h; max response: hits give low values
# Procedure, shortened: as §2
# NIH3T3 = assay: as above; details: Five cell lines viability, CellTiter-Glo ATP luminescence, 48-72 h; max response: hits give low values
# Procedure, shortened: as §2
# HACAT [2] = assay: qHTS assay to identify novel small-molecules to repurpose for Merkel cell carcinoma treatment (AID 1296009); details: MCC and control cell lines, CellTiter-Glo viability, 72 h; series mostly up to 44.8 µM
# Procedure, shortened: (§3)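 After compound transfer in DMSO, plates were kept 72 hr at 37 degree celsius. Luminescent ATP signal from CellTiter-Glo served as viability measure, normalized against DMSO and no-cell controls.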
# HEK293T = assay: as above; details: MCC and control cell lines, CellTiter-Glo viability, 72 h; at 44.8 µM (top of the series) unless noted
# Procedure, shortened: as §3
# MCC-13 = assay: as above; details: MCC and control cell lines, CellTiter-Glo viability, 72 h; series mostly up to 46 µM
# Procedure, shortened: as §3
# MCC-26 = assay: as above; details: MCC and control cell lines, CellTiter-Glo viability, 72 h; series mostly up to 46 µM
# Procedure, shortened: as §3
# W2 = assay: qHTS profiling for inhibitors of Plasmodium falciparum proliferation (AID 504749); note: potency is the fitted concentration of half-maximal effect; details: P. falciparum in erythrocytes, SYBR Green DNA, 72 h; series mostly up to 28.7 µM
# Procedure, shortened: as §1
# Note: nearly all actives have a fitted effect of over 60% in size.
compound,measurement,setting,value
NCCS(=O)(=O)O,Potency,P93_24,inactive
same,Potency,P94_40,inactive
same,Potency,PAD,inactive
same,Potency,PC15,inactive
same,Potency,PC26,inactive
same,Potency,PC49,inactive
same,Potency,SC27B,inactive
same,Potency,TAB109,inactive
same,Potency,TAB113,inactive
same,Potency,TAB165,inactive
same,max response,CRL-7250,-1.77% and -3.17%
same,max response,HEK293,-1.38%
same,outcome,HEK293,inactive
same,outcome,HaCat [1],inactive
same,max response,KB-3-1,9.43%
same,max response,NIH3T3,0.192%
same,outcome,NIH3T3,inactive
same,outcome,HACAT [2],inactive
same,outcome,HEK293T,inactive
same,Potency,MCC-13,inactive
same,Potency,MCC-26,inactive
CC(C)(Oc1ccc(C2CC2(Cl)Cl)cc1)C(=O)O (centres undefined),Potency,P93_24,inactive
same,Potency,P94_40,inactive
same,Potency,PAD,inactive
same,Potency,PC26,inactive
same,Potency,PC49,inactive
same,Potency,SC27B,inactive
same,Potency,TAB109,inactive
same,Potency,TAB113,inactive
same,Potency,TAB165,inactive
same,Potency,W2,inactive
same,max response,CRL-7250,-2.5%
same,outcome,CRL-7250,inactive
same,max response,HEK293,-10.2%
same,max response,HaCat [1],-0.292%
same,outcome,HaCat [1],inactive
same,outcome,NIH3T3,inactive
same,outcome,HACAT [2],inactive
same,Potency,MCC-13,inactive
same,Potency,MCC-26,inactive
CN1CCN(CCCN2c3ccccc3Sc3ccc(Cl)cc32)CC1,max response,CRL-7250,-6.94%
same,outcome,CRL-7250,inactive
same,Potency,HEK293,14.8 µM (active)
same,max response,HaCat [1],0.937%
same,outcome,HaCat [1],inactive
same,max response,NIH3T3,-25.1%
same,outcome,HACAT [2],inactive
same,Potency,MCC-13,inactive
same,Potency,MCC-26,inactive
COc1ccc2[nH]cc(CCNC(C)=O)c2c1,Potency,P93_24,inactive
same,Potency,P94_40,inactive
same,Potency,PAD,inactive
same,Potency,PC15,inactive
same,Potency,PC26,inactive
same,Potency,PC49,inactive
same,Potency,SC27B,inactive
same,Potency,TAB109,inactive
same,Potency,TAB113,inactive
same,Potency,TAB165,inactive
same,Potency,W2,inactive
same,max response,CRL-7250,-2.01% and -27.6%
same,max response,HEK293,0.212%
same,outcome,HEK293,inactive
same,max response,HaCat [1],-2.62%
same,outcome,HaCat [1],inactive
same,max response,KB-3-1,5.26% and 4.62%
same,max response,NIH3T3,1.71%
same,outcome,NIH3T3,inactive
same,outcome,HACAT [2],inactive
same,outcome,HEK293T,inactive
same,Potency,MCC-13,inactive
same,Potency,MCC-26,inactive
CCc1cccc2c3c([nH]c12)C(CC)(CC(=O)O)OCC3 (centres undefined),max response,CRL-7250,-0.931%
same,max response,HEK293,1.01%
same,outcome,HEK293,inactive
same,max response,HaCat [1],2.9%
same,outcome,HaCat [1],inactive
same,max response,KB-3-1,-15.8% and -6.31%
same,max response,NIH3T3,3.41% and -0.401%
same,outcome,HACAT [2],inactive
same,outcome,HEK293T,inactive
same,Potency,MCC-13,inactive
same,Potency,MCC-26,inactive
CC(=O)OCC(CCn1cnc2cnc(N)nc21)COC(C)=O,Potency,P93_24,inactive
same,Potency,P94_40,inactive
same,Potency,PAD,inactive
same,Potency,PC15,inactive
same,Potency,PC26,inactive
same,Potency,PC49,inactive
same,Potency,SC27B,inactive
same,Potency,TAB109,inactive
same,Potency,TAB113,inactive
same,Potency,TAB165,inactive
same,Potency,W2,inactive
same,max response,CRL-7250,3.84%
same,outcome,CRL-7250,inactive
same,outcome,HEK293,inactive
same,max response,HaCat [1],1.33% and 3.92%
same,max response,KB-3-1,12.3% and 3.49%
same,max response,NIH3T3,3.32%
same,outcome,NIH3T3,inactive
same,outcome,HEK293T,inactive
same,Potency,MCC-13,inactive
same,Potency,MCC-26,inactive
NCCc1cnc[nH]1,Potency,P93_24,inactive
same,Potency,P94_40,inactive
same,Potency,PC15,inactive
same,Potency,PC26,inactive
same,Potency,SC27B,inactive
same,Potency,TAB109,inactive
same,Potency,TAB113,inactive
same,Potency,TAB165,inactive
same,Potency,W2,inactive
same,outcome,CRL-7250,inactive
same,max response,HEK293,4.08%
same,outcome,HEK293,inactive
same,max response,HaCat [1],-11% and 1.72%
same,max response,NIH3T3,-6.9%
same,outcome,NIH3T3,inactive
same,outcome,HEK293T,inactive
same,Potency,MCC-13,inactive
same,Potency,MCC-26,inactive
CC(C)(C)C(=O)Oc1ccc(S(=O)(=O)Nc2ccccc2C(=O)NCC(=O)O)cc1,Potency,P93_24,inactive
same,Potency,P94_40,inactive
same,Potency,PAD,inactive
same,Potency,PC15,inactive
same,Potency,PC26,inactive
same,Potency,PC49,inactive
same,Potency,SC27B,inactive
same,Potency,TAB109,inactive
same,Potency,TAB113,inactive
same,Potency,TAB165,inactive
same,Potency,W2,inactive
same,max response,CRL-7250,4.89%
same,outcome,CRL-7250,inactive
same,max response,HEK293,-6.47%
same,outcome,HEK293,inactive
same,max response,HaCat [1],-9.37%
same,outcome,HaCat [1],inactive
same,max response,KB-3-1,-8.85%
same,outcome,KB-3-1,inactive
same,max response,NIH3T3,-7.41% and -3.91%
same,outcome,HACAT [2],inactive
same,outcome,HEK293T,inactive
same,Potency,MCC-13,inactive
same,Potency,MCC-26,inactive
Cc1ccc(-c2cc(C(F)(F)F)nn2-c2ccc(S(N)(=O)=O)cc2)cc1,Potency,PC26,9.53 µM (active)
same,Potency,PC49,inactive
same,Potency,W2,6.75 µM (active)
same,max response,CRL-7250,-3.61%
same,outcome,CRL-7250,inactive
same,max response,HEK293,-17.2%
same,max response,HaCat [1],4.57% and -3.85%
same,outcome,HaCat [1],inactive
same,max response,KB-3-1,-4.37% and -12.4%
same,outcome,KB-3-1,inactive
same,max response,NIH3T3,4.24%
same,outcome,HACAT [2],inactive
same,Potency,MCC-13,inactive
same,Potency,MCC-26,inactive
O=c1c(O)c(-c2ccc(O)c(O)c2)oc2cc(O)cc(O)c12,Potency,PAD,1.78 µM (active)
same,Potency,PC49,inactive
same,Potency,TAB165,7.08 µM (active)
same,max response,CRL-7250,-43%
same,outcome,CRL-7250,inactive
same,max response,HEK293,-3.52% and -1.32%
same,max response,HaCat [1],-5.77% and -18.7%
same,max response,KB-3-1,4.77% and 21.1%
same,max response,NIH3T3,-3.23%
same,Potency,MCC-13,inactive
same,Potency,MCC-26,inactive
O=C(c1ccc(F)cc1)C1CCN(CCn2c(=O)[nH]c3ccccc3c2=O)CC1,Potency,P93_24,inactive
same,Potency,PAD,inactive
same,Potency,PC15,inactive
same,Potency,PC26,inactive
same,Potency,PC49,inactive
same,Potency,SC27B,inactive
same,Potency,TAB109,inactive
same,Potency,TAB113,inactive
same,Potency,TAB165,inactive
same,max response,CRL-7250,-21.4% and 4.56%
same,outcome,CRL-7250,inactive
same,max response,HEK293,-0.877% and -3.18%
same,max response,HaCat [1],-0.754% and -2.78% and -3.98%
same,outcome,NIH3T3,inactive
same,Potency,MCC-13,inactive
same,Potency,MCC-26,inactive
Cn1ccc2cc3c(cc21)CCN3C(=O)Nc1cccnc1,Potency,PC26,13.5 µM (active)
same,max response,CRL-7250,-6.32%
same,outcome,CRL-7250,inactive
same,max response,HEK293,-20.9%
same,outcome,HEK293,inactive
same,max response,HaCat [1],-2.9%
same,max response,KB-3-1,29.1% and 8.13%
same,max response,NIH3T3,0.531%
same,outcome,NIH3T3,inactive
same,outcome,HEK293T,inactive
same,Potency,MCC-13,inactive
same,Potency,MCC-26,inactive
